Here are results for 5 compounds from PubChem BioAssay.

Molecules are shown by their SMILES. The source made the active and inactive calls.

Test [1] has as its system Plasmodium falciparum Sir2 (PF13_0152, Sir2A). In words: Plasmodium falciparum Sir2A binding compounds – biochemical, small-molecule microarray, 635 nm fluorescence, primary screen (AID 1098).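 Note: score merges spot fluorescence intensity with its signal-to-noise ratio.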 The settings on record: fluorescence 635 nm, higher = more signal.
Test [2] is described as follows: probe aDKK1 binding to arrayed compounds – biochemical, biotinylated probe, 635/667 nm fluorescence, primary screen (AID 1099).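 Note: score merges 667nm spot fluorescence with signal to noise across triplicate slides.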 The settings on record: small-molecule microarray, higher = more signal.
Test [3] is described as follows: probe aCHRDL2 binding to arrayed compounds – biochemical, biotinylated probe, 635/667 nm fluorescence, primary screen (AID 1100). The settings on record: small-molecule microarray, higher = more signal.
Test [4] in a line: change in splice reporter luminescence, either direction, cell-based, HEK293, spliceosome inhibition project, primary screen (AID 1101).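 Note: HEK293 cells carrying a splicing-competent luciferase reporter gene; test concentration not given here.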 The settings on record: HEK293 splicing luciferase reporter, 24 h, higher = more signal, called active from +8 up or from −8 down.
In test [5] the target is Fibroblast growth factor 10 (Homo sapiens) (UniProt O15520). In words: compounds binding fibroblast growth factor 10 – biochemical, small-molecule microarray, 635 nm fluorescence, primary screen (AID 1102). The note with it: FGF10 binding, fluorescence 635 nm, higher = more signal.
Sequence of Fibroblast growth factor 10 (Homo sapiens) (O15520 whole entry, looked up): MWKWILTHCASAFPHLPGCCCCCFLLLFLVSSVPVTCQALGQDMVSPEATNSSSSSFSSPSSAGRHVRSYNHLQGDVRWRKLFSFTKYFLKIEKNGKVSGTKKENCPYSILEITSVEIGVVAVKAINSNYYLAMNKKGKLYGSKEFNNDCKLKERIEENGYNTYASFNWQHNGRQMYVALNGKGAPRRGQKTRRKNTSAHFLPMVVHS
Test [6] deals with glycogen synthase kinase-3 (GSK3A per assay name; protocol says GSK3B). In words: compounds binding glycogen synthase kinase-3 – biochemical, small-molecule microarray, 635 nm fluorescence, GSK3A, primary screen (AID 1103). Note: the record names both GSK3A and GSK3B. The note with it: fluorescence 635 nm, higher = more signal.
The target of test [7] is Epidermal growth factor receptor (Homo sapiens) (UniProt P00533). In words: compounds binding epidermal growth factor receptor – biochemical, small-molecule microarray, 635 nm fluorescence, primary screen (AID 1104).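 Note: score merges 667 nm emission intensity with spot signal to noise over triplicate slides.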 The settings on record: EGFR binding, higher = more signal.
Sequence of Epidermal growth factor receptor (Homo sapiens) (P00533 whole entry, looked up): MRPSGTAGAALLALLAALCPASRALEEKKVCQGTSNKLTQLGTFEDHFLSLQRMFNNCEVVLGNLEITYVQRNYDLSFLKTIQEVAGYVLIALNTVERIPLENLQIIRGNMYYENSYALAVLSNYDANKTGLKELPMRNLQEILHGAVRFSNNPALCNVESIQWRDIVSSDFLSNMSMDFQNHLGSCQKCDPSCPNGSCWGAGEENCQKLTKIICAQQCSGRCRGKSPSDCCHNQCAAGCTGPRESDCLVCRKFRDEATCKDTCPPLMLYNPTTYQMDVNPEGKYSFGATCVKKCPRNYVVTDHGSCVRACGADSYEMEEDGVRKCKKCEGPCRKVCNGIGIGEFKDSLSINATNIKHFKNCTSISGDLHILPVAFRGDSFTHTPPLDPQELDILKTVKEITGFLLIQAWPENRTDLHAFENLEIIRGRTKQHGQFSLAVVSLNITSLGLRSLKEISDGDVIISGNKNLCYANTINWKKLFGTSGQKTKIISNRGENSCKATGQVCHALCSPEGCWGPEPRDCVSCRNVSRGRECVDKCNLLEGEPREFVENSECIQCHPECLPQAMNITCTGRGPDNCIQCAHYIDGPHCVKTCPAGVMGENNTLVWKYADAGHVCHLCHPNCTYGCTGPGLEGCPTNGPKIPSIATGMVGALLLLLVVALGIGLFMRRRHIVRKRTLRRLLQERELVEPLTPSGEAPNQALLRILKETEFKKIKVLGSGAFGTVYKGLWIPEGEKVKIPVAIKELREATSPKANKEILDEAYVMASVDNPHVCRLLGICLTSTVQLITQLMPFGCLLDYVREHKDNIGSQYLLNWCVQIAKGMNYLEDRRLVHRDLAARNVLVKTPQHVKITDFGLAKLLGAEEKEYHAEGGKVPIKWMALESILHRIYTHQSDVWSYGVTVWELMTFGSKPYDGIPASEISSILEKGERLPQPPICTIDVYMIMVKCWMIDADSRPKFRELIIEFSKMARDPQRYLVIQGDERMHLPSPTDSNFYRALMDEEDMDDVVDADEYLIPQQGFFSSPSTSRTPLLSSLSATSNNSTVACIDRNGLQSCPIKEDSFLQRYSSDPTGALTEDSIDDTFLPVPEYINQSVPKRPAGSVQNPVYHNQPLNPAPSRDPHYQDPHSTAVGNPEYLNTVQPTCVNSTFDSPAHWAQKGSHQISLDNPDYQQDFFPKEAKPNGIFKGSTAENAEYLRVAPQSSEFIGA
The target in test [8] is Follistatin-related protein 3 (Homo sapiens) (UniProt O95633). In words: compounds binding follistatin-related protein 3 – biochemical, small-molecule microarray, 635 nm fluorescence, primary screen (AID 1105).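 Note: score merges emission near 667 nm and signal to noise per printed spot across three slides.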 The settings on record: FSTL3 binding, higher = more signal.
Sequence of Follistatin-related protein 3 (Homo sapiens) (O95633 whole entry, looked up): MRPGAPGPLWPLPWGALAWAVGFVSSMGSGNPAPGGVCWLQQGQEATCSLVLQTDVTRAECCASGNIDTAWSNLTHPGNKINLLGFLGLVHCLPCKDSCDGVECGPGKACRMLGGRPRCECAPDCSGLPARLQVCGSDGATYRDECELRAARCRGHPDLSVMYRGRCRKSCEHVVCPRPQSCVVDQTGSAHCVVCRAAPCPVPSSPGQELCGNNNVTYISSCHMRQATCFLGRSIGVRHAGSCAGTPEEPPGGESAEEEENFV
Test [9] addresses Dickkopf-related protein 1 (Homo sapiens) (UniProt O94907). In words: small molecules binding DKK1 protein – biochemical, small-molecule microarray, 635 nm fluorescence scan, primary screen (AID 1106).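 Note: score merges emission near 667 nm with signal to noise over three replicate slides.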 The settings on record: higher = more signal.
The test system of test [10] is Inhibin beta A chain (activin A). In words: small molecules binding activin A – biochemical, small-molecule microarray, 635 nm fluorescence scan, primary screen (AID 1107).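 Note: mouse activin A protein probed at 4.33 µg/mL on printed slides; score merges bound-protein fluorescence near 667 nm with spot signal-to-noise.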 The settings on record: INHBA, higher = more signal.
In test [11] the test system is Human papillomavirus type 1a protein E7 (residues 44-93). In words: small molecules binding HPV E7 44-93 – biochemical, small-molecule microarray, residues 44-93, 635 nm fluorescence, primary screen (AID 1108).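 Note: E7 fragment applied at 1 µg/mL in TBST for 1 h at 4 C; score combines spot fluorescence with its signal to noise ratio.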 The note with it: fluorescence 635 nm, higher = more signal.
Test [12] in a line: hepatitis C replication reporter changes, two-sided – Huh7 cells, luciferase reporter, HCV replication inhibitor project, primary screen (AID 1109).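 Note: huh7 hepatoma cells harbouring a luciferase neomycin HCV replicon reporter; luciferase luminescence as measure of HCV replicon replication; test concentration not given here.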 The note with it: Huh7 HCV replicon luciferase reporter, 48 h; higher = more signal.
In test [13] the target is Left-right determination factor 2 (Homo sapiens) (UniProt O00292). In words: small molecules binding LEFTY2 protein – biochemical, small-molecule microarray, 635 nm fluorescence scan, primary screen (AID 1110). The settings on record: higher = more signal.
Sequence of Left-right determination factor 2 (Homo sapiens) (O00292 whole entry, looked up): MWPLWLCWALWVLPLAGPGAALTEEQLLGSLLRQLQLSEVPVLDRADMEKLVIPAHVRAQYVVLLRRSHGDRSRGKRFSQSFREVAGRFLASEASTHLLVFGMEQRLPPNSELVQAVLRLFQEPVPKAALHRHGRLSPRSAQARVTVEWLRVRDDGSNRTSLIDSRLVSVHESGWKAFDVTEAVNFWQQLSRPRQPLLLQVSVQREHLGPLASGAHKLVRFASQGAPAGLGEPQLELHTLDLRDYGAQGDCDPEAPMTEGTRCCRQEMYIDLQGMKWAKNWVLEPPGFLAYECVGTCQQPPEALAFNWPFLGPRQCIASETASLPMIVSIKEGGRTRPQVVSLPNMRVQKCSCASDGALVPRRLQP
Test [14] has as its target Calmodulin-1 (Homo sapiens) (UniProt P0DP23). In words: small molecules binding calmodulin-1 with EGTA – biochemical, small-molecule microarray, Cy5-labelled CALM1, profiling panel (AID 1111).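 Note: labelled calmodulin applied in Tris saline Tween buffer holding calcium plus EGTA and DTT.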 The note with it: Cy5-CALM1 binding fluorescence, higher = more signal.
Test [15] shares this target. In words: small molecules binding Ca-loaded calmodulin-1 – biochemical, small-molecule microarray, Cy5-labelled CALM1, plus calcium, artefact control for SMM control-protein annotation, profiling panel (AID 1112).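 Note: score merges spot fluorescence with signal to noise from triplicate slides.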 The settings on record: Cy5-CALM1 binding fluorescence, higher = more signal.
Test [16] can be described thus: probe aWnt5a binding to arrayed compounds – biochemical, biotinylated probe, 635/667 nm fluorescence, primary screen (AID 1113).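 Note: score merges 667 nm fluorescence intensity with signal-to-noise per printed feature.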 The note with it: small-molecule microarray, higher = more signal.
Test [17] can be described thus: probe aShh binding to arrayed compounds – biochemical, biotinylated probe, 635/667 nm fluorescence, primary screen (AID 1114).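 Note: probe is biotin-labelled aShh protein from a stem cell growth factor screen; measures binding of labelled protein to compounds printed on the slide; score merges feature fluorescence at 667 nm with signal-to-noise.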 The note with it: small-molecule microarray, higher = more signal.
The nature of test [18]: probe aNog binding to arrayed compounds – biochemical, biotinylated probe, 635/667 nm fluorescence, primary screen (AID 1115).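 Note: probe is biotinylated aNog protein used at 0.15 µg/mL for 1 h at 4 C; z-score combines 667 nm fluorescence of each spot with its signal to noise.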 The note with it: small-molecule microarray, higher = more signal.
Test [19] deals with Torsin-1A-interacting protein 1 (Homo sapiens) (UniProt Q5JTV8). In words: compound microarray binding of lysate hLAP1 – cell lysate, small-molecule microarray, COS7 lysate, 635/667 nm fluorescence, primary screen (AID 1116). The settings on record: 635 nm fluorescence, higher = more signal.
Sequence of Torsin-1A-interacting protein 1 (Homo sapiens) (Q5JTV8 whole entry, looked up): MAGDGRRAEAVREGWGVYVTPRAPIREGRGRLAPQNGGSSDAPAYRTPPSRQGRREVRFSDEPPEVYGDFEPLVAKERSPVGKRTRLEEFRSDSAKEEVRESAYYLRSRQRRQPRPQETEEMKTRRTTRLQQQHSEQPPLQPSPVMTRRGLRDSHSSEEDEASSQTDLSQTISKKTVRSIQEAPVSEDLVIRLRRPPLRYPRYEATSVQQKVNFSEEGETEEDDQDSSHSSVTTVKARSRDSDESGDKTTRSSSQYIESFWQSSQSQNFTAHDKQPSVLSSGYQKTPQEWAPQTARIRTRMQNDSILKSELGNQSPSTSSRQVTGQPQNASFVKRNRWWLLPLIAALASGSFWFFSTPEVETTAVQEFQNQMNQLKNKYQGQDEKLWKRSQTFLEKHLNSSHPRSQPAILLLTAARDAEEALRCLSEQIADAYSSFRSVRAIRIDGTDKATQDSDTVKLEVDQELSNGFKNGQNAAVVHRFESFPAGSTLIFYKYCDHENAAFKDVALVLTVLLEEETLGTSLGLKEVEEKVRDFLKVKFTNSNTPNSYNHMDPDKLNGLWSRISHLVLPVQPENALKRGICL
Test [20] concerns the target Alpha-bungarotoxin (Bungarus multicinctus) (UniProt P60615). In words: compounds binding labelled alpha-BTX control protein – biochemical, small-molecule microarray, Alexa647 label, 635/667 nm fluorescence, artefact control for SMM control protein annotation, profiling panel (AID 1117). The note with it: alpha-BTX-A647 binding fluorescence, higher = more signal.

Sequence of Dickkopf-related protein 1 (Homo sapiens) (O94907 whole entry, looked up): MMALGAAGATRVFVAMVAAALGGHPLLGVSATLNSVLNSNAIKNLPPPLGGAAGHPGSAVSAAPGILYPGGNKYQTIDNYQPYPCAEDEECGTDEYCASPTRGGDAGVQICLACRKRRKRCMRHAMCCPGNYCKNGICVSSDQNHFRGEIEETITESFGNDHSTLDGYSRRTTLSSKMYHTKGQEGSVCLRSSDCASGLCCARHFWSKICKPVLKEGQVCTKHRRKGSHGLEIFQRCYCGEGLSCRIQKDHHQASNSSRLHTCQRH
Sequence of Alpha-bungarotoxin (Bungarus multicinctus) (P60615 whole entry, looked up): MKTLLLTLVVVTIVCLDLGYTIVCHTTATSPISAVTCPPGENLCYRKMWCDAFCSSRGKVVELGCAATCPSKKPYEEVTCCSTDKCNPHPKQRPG

For the compound `O=[N+]([O-])c1ccc(C[n+]2ccc(CCCO)cc2)o1`, the composite z-score worked out at 0.513 in test [1]; 0.762 in [2]; 0.805 in test [3]; 1.54 in test [5]; 0.634 in [6]; 0.396 in test [7]. Moreover, the composite z-score was determined as 1.13 in [8]; 1.08 in test [9]; 0.918 in [10]; 1.15 in [11]; 0.69 in [13]; 1.2 in [14]. Moreover, the composite z-score in test [15] is 0.561; in [16] it was -0.0364; in [17] it was -0.0035; in [18], -0.278; in test [19], 0.261; in test [20] it was 1.47. Also, the z-score is 0.115 (inactive) in [4] and -0.341 in test [12].
With `CN(C)CCCCNC(=O)[C@@H]1C[C@@H]2C(=O)N[C@@H](CCCCN)C(=O)N2[C@@H]1c1cccc(OCCO)c1`, the composite z-score in test [1] is 1.9; in test [2] it was 0.123; in [3], 0.74; in [5] it was -0.383; in test [6] it was 0.0265; in test [7], -1.22. In addition, the composite z-score in [8] is -0.795; in test [9] it was -0.988; in [10], 0.0049; in test [11], 0.572; in [13] it was -1.55; in [14], -0.328. For the same compound, the composite z-score in [15] was -0.547; in test [16] it was -0.12; in test [17], 0.0735; in test [18] it was 0.42; in test [19], 0.482; in test [20], -0.863. Also, the z-score was -0.239 (inactive) in [4] and -0.289 in [12].
Take `C=C(/C(=C/C[C@@H](OC(=O)c1ccncc1)c1ccc(CO)o1)c1cc(C(=O)OC)ccc1OC)C(C)C`: the composite z-score in test [1] was 1.32; in test [2], -0.0623; in test [3] it was -0.109; in test [5], 1.3; in test [6], 1.14; in [7] it was 0.439. The composite z-score is 1.13 in test [8]; 0.432 in [9]; -0.0326 in test [10]; 0.838 in [11]; 0.512 in test [13]; 0.224 in test [14]. The composite z-score is -0.0294 in [15]; -0.063 in test [16]; 0.0893 in [17]; 0.107 in [18]; 0.815 in [19]; 0.582 in test [20]. For the same compound, the z-score in test [4] is 0.614 (inactive); in test [12] it was -2.03.
Regarding `CC1CC/C=C\[C@H]2OC34C=CCN(c5ccc6ccccc6c5)C(=O)[C@H]3N(CCCCCO)C(=O)[C@@H]4C2C(=O)O1` (stereo not given in full), the composite z-score is 0.207 in [1]; 0.207 in test [2]; 0.62 in test [3]; -1.34 in [5]; -1.25 in test [6]; 0.0445 in test [7]. Moreover, the composite z-score in test [8] was -0.213; in test [9] it was -1.58; in test [10], -0.522; in [11], -2.21; in test [13] it was -1.64; in test [14] it was -0.827. For the same compound, the composite z-score in test [15] was -0.16; in [16] it was -0.141; in test [17], -0.214; in test [18] it was -0.119; in [19] it was -1.16; in test [20], -1.28. Further, the z-score in test [4] is 0.375 (inactive); in [12], 0.324.
Take `C=C(C(=O)CC[C@H](OC(=O)c1cccnc1)c1ccccc1OCCO)C(C)C`: the composite z-score in test [1] was 1.14; in test [2], -0.109; in [3], -0.0641; in test [5], 1.56; in [6] it was 0.98; in [7], 1.25. The composite z-score was 1.13 in [8]; 0.962 in test [9]; 1.11 in [10]; 1.05 in test [11]; 0.753 in test [13]; -0.62 in test [14]. For the same compound, the composite z-score in test [15] is -1.24; in [16], 0.121; in [17], -0.0035; in [18] it was -0.176; in test [19] it was 1.99; in test [20], 0.892. The z-score in test [4] was 3.21 (inactive); in test [12], -2.71.
